Among all 75,000 compounds or so, about 5,700 (7.6%) were called active. Another 7% or so got no clear call; they are omitted. Calls come from the whole dose curve; as a rule, active = well fitted inhibition curve with a large enough effect; inconclusive = small, poorly fitted or top-dose-only effect; inactive = no such curve, though single readings can be large or run the other way. What follows is part of a selection rich in actives, with near analogues and random picks from the rest. A call without a number means that no potency is given here.
Each compound was assayed against 3-hydroxyacyl-CoA dehydrogenase type-2 (Homo sapiens) (UniProt Q99714) (assay: qHTS Assay for Inhibitors of HSD17B4, hydroxysteroid (17-beta) dehydrogenase 4). Conditions: recombinant HSD17B10, NADH fluorescence kinetic; series mostly up to 57.1 µM.
Outline: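 His-tagged E. coli-expressed HADH2 at 20 nM in 100 mM Tris-HCl pH 9.0 with 0.01 % Tween-20, preincubated 15 min with compound at room temperature. Reaction with 1 mM NAD+ and 90 uM beta-hydroxybutyryl coenzyme A; NADH fluorescence (360/450 nm) read kinetically over 4 min, last minus first point.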
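Note: the protocol describes HADH2 (HSD17B10) and not the HSD17B4 of the title; nearly all actives have a fitted effect of over 70% in size.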
Potency is the fitted concentration of half-maximal effect.

Question: For `Cc1sc2c(c1C)c(=O)n(-c1ccccc1)c1nncn21`, which Potency is on record?
Answer: Its Potency is “inactive”.

Question: How did the Potency turn out when `O=C(O)c1ccc(-n2cccc2)cc1O` was run?
Answer: Its Potency is 31.6 µM (active).

Question: Which Potency does the source give for `O=C(Cn1nnc(-c2ccccc2)n1)NCc1ccc2c(c1)OCO2` here?
Answer: The Potency was “inactive”.

Question: `CCOC(=O)C1C(=O)NC(N2CCN(c3ccccc3)CC2)=NC1c1ccco1` (centres undefined) was tested. Which Potency did it give?
Answer: The Potency was “inactive”.

Question: For `COC(=O)N1CCC2(CCCN(Cc3ccccc3OC)C2)CC1`, which Potency is on record?
Answer: Its Potency is “inactive”.

Question: How did the Potency turn out when `COc1ccc(CCNC(=O)c2ccco2)cc1` was run?
Answer: Its Potency is “inactive”.

Question: For `O=C(COc1ccccc1F)NC1CC1`, which Potency is on record?
Answer: The Potency was “inactive”.

Question: How did the Potency turn out when `CC(C)[C@H]1CC[C@@H](C)C[C@H]1O` was run?
Answer: Its Potency is “inactive”.

Question: For `O=C(NCc1ccccc1)[C@H]1C[C@@H]1[C@H](NP(=O)(c1ccccc1)c1ccccc1)c1ccccc1`, which Potency is on record?
Answer: Its Potency is “inactive”.

Question: With `CC1(C)C(=O)C2(CCCCC2)C(=O)OC1c1cccs1` (centres undefined) as the compound, how does the Potency read?
Answer: The Potency was “inactive”.

Question: With `CCC(=O)Nc1ccc(C(=O)Nc2ccc3c(c2)C(=O)N(CC2CCCO2)C3=O)cc1` (centres undefined) as the compound, how does the Potency read?
Answer: The Potency was 31.6 µM (active).

Question: `Cc1ccc(-n2ncc3c(N4CCN(c5ccc(F)cc5)CC4)ncnc32)c(C)c1` was tested. Which Potency did it give?
Answer: Its Potency is “inactive”.

Question: For `COCCn1c(=O)c(CCc2ccccc2)nc2cnc(N3CCNCC3)nc21`, which Potency is on record?
Answer: The Potency was 31.6 µM (active).

Question: How did the Potency turn out when `COc1ccc(Oc2ncc3nc(-c4ccc(F)cc4)c(=O)n(C)c3n2)cc1` was run?
Answer: The Potency was 31.6 µM (active).

Question: With `Cn1c(NC(=O)c2ccc3c(c2)OCO3)cc(=O)n(C)c1=O` as the compound, how does the Potency read?
Answer: The Potency was “inactive”.

Question: For `COc1ccc2[nH]c(=O)c(CN(CC3CCCO3)C(=O)Nc3ccccc3)cc2c1` (centres undefined), which Potency is on record?
Answer: The Potency was 25.1 µM (active).

Question: With `CCOC(=O)N1CCN(C(=O)c2cn(C)c3ccc(S(=O)(=O)N4CCCC4)cc3c2=O)CC1` as the compound, how does the Potency read?
Answer: Its Potency is “inactive”.

Question: For `COc1ccc(COC(=O)N/N=C2/C[C@@H](O)[C@@H](O)[C@@H]3[C@@H]4C(=O)N([C@@H](C)c5ccccc5)C(=O)[C@H]4CC[C@@H]23)cc1`, which activity change, negative = inhibition is on record?
Answer: Its activity change, negative = inhibition is -1.08% [at 11.4 µM] (inactive).

Question: For `O=C(c1cc(C(F)(F)F)cc(C(F)(F)F)c1)N1CCC2(CCCN(c3ccccn3)C2)CC1`, which Potency is on record?
Answer: Its Potency is “inactive”.

Question: For `CCOC(=O)N1CCN(C(=O)c2cc3c(-c4ccc(Cl)cc4)nn(C)c3s2)CC1`, which Potency is on record?
Answer: The Potency was “inactive”.

Question: For `COc1ccc(OC)c([C@H](O)CNC(=O)CN)c1`, which Potency is on record?
Answer: Its Potency is “inactive”.

Question: `Cc1cc(C)nc(N2C(=O)CC(Cc3ccccc3)C2=O)n1` (centres undefined) was tested. Which Potency did it give?
Answer: Its Potency is “inactive”.

Question: For `CCCCCCN(C(=O)CCCCCN1C(=O)NC(c2ccc(C(F)(F)F)cc2)C(C(=O)OCc2ccccc2)=C1C)C(C(=O)NCCCC)c1ccc(OCC(=O)OC)c(C(=O)OC)c1` (centres undefined), which Potency is on record?
Answer: Its Potency is “inactive”.

Question: Which Potency does the source give for `COc1ccc2oc(=O)c(C(=O)N3CCN(c4ccccc4F)CC3)cc2c1` here?
Answer: The Potency was 25.1 µM (active).

Question: With `COc1cccc(Nc2ncc3ncc(=O)n(C4CC4)c3n2)c1` as the compound, how does the Potency read?
Answer: The Potency was “inactive”.

Question: Which Potency does the source give for `COc1ccccc1-c1cc(NCc2cccs2)ncn1` here?
Answer: The Potency was “inactive”.

Question: `N#CC1=C(N)Oc2cc(O)ccc2C1C1CCCCC1` (centres undefined) was tested. Which Potency did it give?
Answer: Its Potency is “inactive”.

Question: For `Fc1ccc(-c2nnc3sc(-c4ccc5c(c4)OCO5)nn23)cc1`, which Potency is on record?
Answer: The Potency was “inactive”.

Question: For `COC(=O)[C@@H]1C[C@@]2(O)[C@H](O)[C@H](O)[C@H](O)C[C@H]2N1CC1CCCCC1`, which Potency is on record?
Answer: Its Potency is “inactive”.

From PubChem BioAssay AID893 (National Center for Advancing Translational Sciences (NCATS), 2007)
